# Rows were chosen to be rich in hits. Some 2.2% of all compounds tested hit in one or more screens of this group.
# CHRM1 antagonist – human M1 muscarinic receptor antagonists, primary screen, CHO-K1 cells, Fluo-8 calcium fluorescence, 1536-well; 360,000 tested, 1.3% active; AID 588852, 2011; CHO-K1 hM1, ACh EC80 antagonist; inhibition, % at 3 µM; Muscarinic acetylcholine receptor M1 (Homo sapiens), P11229;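 active means percent inhibition above its own plate's cutoff, namely the mean of that plate's compound wells plus 3 SD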;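 further: peak over basal fluorescence ratio during 140 s after agonist addition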
# Target sequence (P11229 whole entry, looked up): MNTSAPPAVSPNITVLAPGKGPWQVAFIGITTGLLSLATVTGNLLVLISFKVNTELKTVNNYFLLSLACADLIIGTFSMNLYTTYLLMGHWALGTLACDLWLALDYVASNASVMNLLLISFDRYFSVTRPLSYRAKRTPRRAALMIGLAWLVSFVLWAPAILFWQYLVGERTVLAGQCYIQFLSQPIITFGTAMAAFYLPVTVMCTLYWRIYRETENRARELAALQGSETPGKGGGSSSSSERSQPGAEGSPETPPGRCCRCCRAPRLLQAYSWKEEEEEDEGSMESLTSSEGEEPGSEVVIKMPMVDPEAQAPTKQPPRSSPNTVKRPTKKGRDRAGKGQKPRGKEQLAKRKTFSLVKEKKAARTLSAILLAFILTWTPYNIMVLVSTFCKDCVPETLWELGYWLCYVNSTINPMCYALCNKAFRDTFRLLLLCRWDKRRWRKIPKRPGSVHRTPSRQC
# CHRM4 antagonist – human M4 muscarinic receptor antagonists, primary screen, CHO cells, Fluo-8 calcium fluorescence; CHO-hM4 cells, ACh EC80; inhibition, % at 3 µM; 360,000 tested, 0.73% active; AID 624125, 2012;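 active means inhibition above its plate's cutoff, the mean inhibition of sample wells plus 3 SD, cut at about 27% in these data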
# CHRM4 agonist – human M4 muscarinic receptor agonists, primary screen, CHO-K1 cells, Fluo-8 calcium fluorescence; CHO-K1 hM4/Gqi5; vehicle 0%, full acetylcholine response 100%; 360,000 tested, 0.14% active; AID 624127, 2012; Muscarinic acetylcholine receptor M4 (Homo sapiens), P08173; activation, % at 3 µM;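 active means activation above the run mean over all test wells plus 3 SD, cut at about 32% in these data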;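 further: peak over basal fluorescence ratio per well then scaled between controls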
# CHRM4 PAM – human M4 muscarinic receptor positive allosteric modulators, primary screen, CHO-K1 cells, Fluo-8 calcium fluorescence | Muscarinic acetylcholine receptor M4 (Homo sapiens), P08173 | AID 624126, 2012 | CHO-K1 hM4/Gqi5, ACh EC20; 0% = ACh EC20, 100% = maximal ACh | 360,000 tested, 0.4% active | activation, % at 3 µM;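 active means activation above its plate's cutoff, the mean activation of sample wells plus 3 SD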
# M1 PAM – human M1 muscarinic receptor positive allosteric modulators, primary screen, CHO-K1 cells, Fluo-8 calcium fluorescence, 1536-well. 360,000 tested, 0.088% active. AID 588819, 2011. CHO-K1 hM1, ACh EC20; 0% = ACh EC20, 100% = maximal ACh. Muscarinic acetylcholine receptor M1 (Homo sapiens), P11229. activation, % at 3 µM; in the data active means activation above about 19%, passing the limit was not always enough
# CHRM1 agonist – human M1 muscarinic receptor agonists, primary screen, Fluo-8 calcium fluorescence, CHO-K1 cells, HTS; CHO-K1 hM1, agonist mode; 0% DMSO, 100% acetylcholine EC100; activation, % at 3 µM; Muscarinic acetylcholine receptor M1 (Homo sapiens), P11229; 360,000 tested, 0.33% active;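 active means activation above the run's mean compound activation plus 3 SD, cut at about 16% in these data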;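 further: peak over basal fluorescence ratio within a 140 s kinetic read after compound addition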
# Hits are given with their value; 0 = inactive.
SMILES,CHRM1 antagonist,CHRM4 antagonist,CHRM4 agonist,CHRM4 PAM,M1 PAM,CHRM1 agonist
CSc1ncc(CN2CCCC(C(=O)c3cccc(Cl)c3)C2)cn1 (stereo not drawn),0,0,0,0,0,0
Cc1ccc(-c2cc(-c3ccccc3)cc(-c3ccccc3)[n+]2-c2ccccc2)cc1,78,79,0,0,0,0
CN1CCN(c2nc3ccccc3c(=O)n2-c2ccccc2)CC1,0,0,0,0,0,0
C[N+]1(C)C2CCC1CC(OC(=O)c1ccccc1)C2 (stereo not drawn),0,0,0,0,0,0
Cc1cc2c(C(F)(F)F)cc(=O)oc2c2c1NCCC2,0,0,0,0,0,0
CCOc1ccc(N=Cc2c(O)n(CCc3ccc(OC)c(OC)c3)c(=O)[nH]c2=O)cc1,0,0,0,0,0,0
C[N+]1(C)C2CCC1CC(OC(=O)C(CO)c1ccccc1)C2 (stereo not drawn),101,98,0,0,0,0
CCOc1c(Cl)cc(CNC(C)C(O)c2ccccc2)cc1OC (stereo not drawn),0,0,0,0,0,0
CC(=O)O/C(=C1\CC2C3CC=C4CC(OC(C)=O)CCC4(C)C3CCC2(C)C1=O)C(F)(F)F (stereo not drawn),0,0,0,0,0,0
Cn1nnc(CC[N+](C)(C)C)n1,77,0,0,0,0,73
C/C(=N\NC(N)=O)c1c(O)n(C)c(=O)n(C)c1=O,0,0,0,0,0,0
O=C1NCN(c2ccccc2)C12CCN(C(c1cccs1)c1nnnn1-c1ccc3c(c1)OCCO3)CC2 (stereo not drawn),0,0,0,0,0,0
CCOC(=O)C1SC2(C(F)(F)F)CC1(O)c1c(C)cc(C)nc1O2 (stereo not drawn),0,0,0,45,0,0
N=c1sccn1Cc1ccccc1F,0,0,0,0,0,17
C[n+]1c(-c2ccccc2)cc(-c2ccc(Cl)cc2)cc1-c1ccccc1,0,0,0,0,0,0
CN(C)c1ccc(-[n+]2c(-c3ccccc3)cc(-c3ccccc3)cc2-c2ccccc2)cc1,56,56,0,0,0,0
COc1ccc(C2=CC(c3ccc(OC)c(OC)c3)c3c(c4ccccc4oc3=O)O2)cc1OC (stereo not drawn),0,0,0,0,0,0
COc1ccc(C(c2nnnn2C2CCCCC2)N2CCC3(CC2)C(=O)NCN3c2ccccc2)cc1 (stereo not drawn),0,0,0,0,0,0
Cc1ccc(-c2cc(-c3ccc(C)cc3)[n+](-c3ccccc3)c(-c3ccc(C)cc3)c2)cc1,51,65,0,0,0,0
Clc1ccc2c(c1)C(c1ccccc1Cl)=NCc1nnc(N3CCN(CCSc4ccccc4)CC3)n1-2,0,0,0,0,0,0
Cc1cc(=O)oc2cc(OCC(=O)N3CCN(C(C)c4ccccc4)CC3)c(Cl)cc12 (stereo not drawn),0,0,0,0,0,0
Cc1ccc(CN2CCN(Cc3ccccc3F)CC2)cc1,0,0,0,0,0,0
O=C(c1ccc(Cl)cc1)C1CCCN(Cc2cccc3cnccc23)C1 (stereo not drawn),70,48,0,0,0,0
CCOC(=O)c1cccc(-[n+]2c(-c3ccccc3)cc(-c3ccccc3)cc2-c2ccccc2)c1,0,27,0,0,0,0
CCOP(=O)(OCC)C1(O)C(=O)Nc2ccccc21 (stereo not drawn),0,0,0,0,0,0
SMILES,CHRM1 antagonist,CHRM4 antagonist,CHRM4 agonist,CHRM4 PAM,M1 PAM,CHRM1 agonist
c1ccc(-c2cc(-c3ccccc3)[n+](-c3ccccc3)c(-c3ccccc3)c2)cc1,43,73,0,0,0,0
O=C(c1ccc2c(c1)OCO2)C1CCCN(Cc2ccc(F)c(F)c2)C1 (stereo not drawn),70,0,0,0,0,0
COc1ccc(-n2nnnc2C(c2cccc(OC)c2OC)N2CCC(n3c(=O)[nH]c4ccccc43)CC2)cc1 (stereo not drawn),0,0,0,0,0,23
O=C(c1cccc(Cl)c1)C1CCCN(Cc2cccc3cnccc23)C1 (stereo not drawn),0,0,0,0,0,0
O=c1cc(C(F)(F)F)c2cc3c4c(c2o1)CCCN4CCC3,67,45,86,0,0,120
CC1CCC(NCCc2ccc3c(c2)OCO3)CC1 (stereo not drawn),34,32,0,0,0,0
CCN(CC)c1ccc(CNCCc2ccc(F)cc2)cc1,30,0,0,0,0,0
C[N+]1(C)[C@@H]2CC[C@H]1CC(OC(=O)C(CO)c1ccccc1)C2 (stereo partly drawn),99,99,0,0,0,0
O=C(c1ccc(Cl)cc1)C1CCCN(Cc2ccc3c(c2)OCCO3)C1 (stereo not drawn),0,0,0,0,0,0
C[N+]1([O-])[C@@H]2CC(OC(=O)[C@H](CO)c3ccccc3)C[C@H]1[C@@H]1O[C@@H]12 (stereo partly drawn),100,99,0,0,0,0
COP(=O)(OC)C1(O)C(=O)Nc2ccc(Br)cc21 (stereo not drawn),0,0,0,23,0,0
CCC1(CC)COP(=O)(OCC(Cl)CCl)OC1 (stereo not drawn),0,0,0,0,0,0
C#CC[N+]1(C)[C@@H]2CC(OC(=O)C(CO)c3ccccc3)C[C@H]1C(O)C2 (stereo partly drawn),101,98,0,0,0,0
Cc1nc(SCc2c(Cl)cccc2Cl)nc(OC(=O)N(C)C)c1C,0,0,0,34,0,0
Cn1c(O)c(/C=N/N2CCOCC2)c(=O)n(-c2ccccc2)c1=S,0,0,0,0,0,0
O=C(C1CCCCC1)N1Cc2ccccc2-n2nncc2C1,0,0,0,0,0,0
Cc1ccc(-c2cc(-c3ccc(C)cc3)[n+](-c3ccc(C(=O)[O-])cc3)c(-c3ccc(C)cc3)c2)cc1,0,0,0,0,0,0
CN(C(=O)Cc1ccc2c(c1)OCO2)C1CCCN(Cc2ccccc2F)C1 (stereo not drawn),46,0,0,0,0,0
O=C(c1ccc(Cl)cc1)C1CCCN(Cc2ccc3ncccc3c2)C1 (stereo not drawn),81,28,0,0,0,0
